In all, about 1,700 compounds went through this assay and about 1,100 (65%) were called active.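 Rule for the calls: active = duplicate-averaged calcium response above the buffer-only control mean plus 5 SD of those controls; inactive = the rest.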 The set was probably picked from earlier hits. A selection follows.
Experiment: increase of M3R-evoked calcium signal – cell-based, validation screen, HEK293 M3R/RGS4, calcium flux, RGS4 inhibitor project (AID 492999);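 for calcium response: integrated fluorescence ratio F max minus min over baseline F0; higher response in RGS4-induced cells means RGS4 inhibition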
Details: HEK293 M3R/RGS4, carbachol calcium Fluo-4 fluorescence, at 10 µM, carbachol added at its EC20; active compounds read high, 0 = buffer wells, 100 = carbachol control

Compound	calcium response
COc1ccccc1C1C(C#N)=C(N)Oc2c1c(-c1ccccc1)nn2-c1ccccc1 (configuration not stated)	34.5% (active)
O=C(CCN1CCc2ccccc2C(O)(c2ccccc2)C1)c1ccc2c(c1)OCCO2 (configuration not stated)	100% (active)
COCCCNC(=S)N(CCN(C)C)Cc1cc2cc3c(cc2[nH]c1=O)OCCO3	inactive
CCOC(=O)C1=NN(c2ccc(Cl)cc2)/C(=C/C2=NCCc3cc(OC)c(OC)cc32)S1	10.5% (active)
O=C(Nc1ccccc1)OCc1cc(-c2ccc(Cl)cc2)on1	inactive
COc1ccc(/C(O)=C2/C(=O)C(=O)N(c3nc(C)c(C)s3)C2c2ccco2)cc1 (configuration not stated)	inactive
O=C(Nc1ccc(Cl)cc1)OCc1cc(-c2ccccc2)on1	inactive
COc1ccc(C(C[N+](=O)[O-])n2nc(C)cc2C)cc1 (configuration not stated)	10% (active)
CC(=O)Nc1ccc(S(=O)(=O)Nc2nc(-c3ccc(C(C)(C)C)cc3)cs2)cc1	19.5% (active)
CCCCOC(=O)CNc1nnc(SCC(=O)OCC)[nH]c1=O	63.5% (active)
O=C1Nc2ccc(Br)cc2/C1=N/N=C/C1=C(N2CCOCC2)C(=C\c2ccccc2)/CC1	18.5% (active)
CCOc1ccc(/C=N/NC(=O)CSc2ccccn2)cc1O	inactive
COc1ccc(S(=O)(=O)Nc2ccc(O)c(Sc3nc4ccccc4s3)c2)cc1	23% (active)
COc1ccc(-c2csc(Nc3ccc(O)cc3)n2)cc1	10% (active)
C1=C(N2CCOCC2)/C(=C/c2nc3ccccc3[nH]2)CC1	49% (active)
CC(C)c1nc(SCC(=O)Nc2cccc(C(=O)O)c2)c2c3c(sc2n1)CCCC3	27.5% (active)
CCc1nnc(NS(=O)(=O)c2ccc(N=Cc3c(C)[nH]n(-c4ccc(C)cc4)c3=O)cc2)s1	inactive
C#CCOc1ccc(/C=C2/C(=O)ON=C2C)cc1OCC	16% (active)
CCn1c(O)c(N=NC2=NC(=O)CS2)c2cc(C)ccc21	inactive
Cc1nc(-c2ccccc2)sc1C(=O)/C=C/c1ccccc1	10% (active)
CCCCC1S/C(=N/N=C/c2cccs2)NC1=O (configuration not stated)	18% (active)
Cc1ccc(SC(CC(=O)c2ccc(C(C)(C)C)cc2)C(=O)O)cc1 (configuration not stated)	inactive
COc1ccc(/C=C/C(=O)c2ccc(OC)cc2O)cc1	inactive
CCOC(=O)[C@@H]1[C@H]2COc3ccc(Br)cc3[C@H]2N2C(=O)N(c3ccc(Cl)cc3)C(=O)[C@@]12C	inactive
Brc1ccc(-c2csc(N/N=C/c3cccnc3)n2)cc1	7.5% (active)
Cc1ccsc1/C=N/n1c(=S)[nH]nc(C)c1=O	22.5% (active)
CC(C)Cc1nc(Nc2ccc(S(=O)(=O)N3CCCC3)cc2)c2nnn(Cc3ccccc3)c2n1	inactive

Reference: PubChem BioAssay AID492999 (Johns Hopkins Ion Channel Center, 2010)
